# Pf Dd2 inh: P. falciparum Dd2 growth inhibition. SYBR Green, 72 h; hits give low values. activity change, % at 10 µM. 94,000 compounds, 2.3% hits; in the data active = activity change below about -80%
# C diff growth: blocks growth of Clostridium difficile; Clostridium difficile clinical isolate growth, OD600, 24 h; hits give low values; growth activity, negative = inhibition, % at 16 µg/mL (by protocol); 86,000 compounds, 0.25% hits;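 active = mean growth activity at or below -80% and every replicate also at or below -80%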;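 also: 0% = DMSO wells and -100% = levofloxacin 16 µg/mL wells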
# Numbers without * were called inactive; / = no result given; ! = not active in a repeat. This is a sample that favours compounds with a hit; in the whole collection about 2.3% have one here.
SMILES,Pf Dd2 inh,C diff growth
COc1ccccc1-c1cccc(-c2nc(C(=O)Nc3nccs3)cc3c2[C@H](CCO)N(C(C)=O)C3)c1,-95.4*,-6.9
COc1ccccc1S(=O)(=O)N(C)C[C@H]1Oc2ncc(-c3ccc(C)cc3)cc2C(=O)N([C@H](C)CO)C[C@@H]1C,-39.3,18.4
COc1ccccc1NC(=O)N1CCCCN2[C@@H](CO)[C@@H](c3ccc(C#CC4CC4)cc3)[C@@H]2C1,-89.5*,47.8
COc1ccc(NC(=O)Nc2ccc3c(c2)CC(=O)N([C@@H](C)CO)C[C@@H](C)[C@@H](CN(C)CC2CCCCC2)O3)cc1,-28.5,-11.3
N#Cc1cccc(-c2ccc3c(c2)[C@H]2[C@H](CCN2Cc2cncnc2)[C@@H](CO)N3)c1,-65.2,-10.1
C[C@@H]1CCCCO[C@@H](CN(C)S(=O)(=O)c2cn(C)cn2)[C@@H](C)CN([C@H](C)CO)C(=O)c2cc(NC(=O)Nc3cccc4ccccc34)ccc2O1,-39.2,12.9
C[C@@H]1CCCCO[C@@H](CN(C)Cc2ccc(C(=O)Nc3ccccc3N)cc2)[C@@H](C)CN([C@H](C)CO)C(=O)c2cc(NS(C)(=O)=O)ccc2O1,-71.3,1.4
COc1ccc(NC(=O)N2[C@@H]3CNC[C@H]2C3c2ccc(-c3ccccc3C)cc2)cc1 (stereo partly specified),4.1,39.1
C[C@@H]1CCCCO[C@@H](CN(C)S(=O)(=O)c2cccs2)[C@@H](C)CN([C@H](C)CO)C(=O)c2cc(NC(=O)Cc3ccccc3)ccc2O1,-53.8,5.0
O=C(C[C@H]1C=C[C@H](NC(=O)CN2CCOCC2)[C@H](CO)O1)NCCc1ccccc1,2.9,-1.3
COc1ccc(NC(=O)Nc2ccc3c(c2)CC(=O)N([C@@H](C)CO)C[C@@H](C)[C@@H](CN(C)Cc2ccc4c(c2)OCO4)O3)cc1,-20.6,-0.9
CN(C)C(=O)c1ccc(-c2ccc(C3[C@@H]4CN(Cc5ccc6c(c5)OCO6)C[C@H]3N4)cc2)cc1 (stereo partly specified),-81.7*!,-5.2
Cc1ccc(S(=O)(=O)Nc2ccc3c(c2)C(=O)N([C@@H](C)CO)C[C@H](C)[C@@H](CN(C)Cc2ccc(C(=O)Nc4ccccc4N)cc2)OCCCC[C@@H](C)O3)cc1,-92.0*,28.6
COc1ccc(S(=O)(=O)Nc2cccc3c2O[C@H](CN(C)Cc2ccc(C(=O)Nc4ccccc4N)cc2)[C@H](C)CN([C@@H](C)CO)C3=O)cc1,-86.1*,2.1
C[C@@H]1CN([C@@H](C)CO)C(=O)c2cc(NC(=O)c3ccccc3)ccc2O[C@@H](C)CCCCO[C@H]1CN(C)S(=O)(=O)c1ccc(Cl)cc1,-84.4*,2.9
CCNC(=O)[C@H]1[C@H](CO)[C@H]2Cn3c(ccc(C4=CCCCC4)c3=O)[C@H]2N1Cc1ccccc1,/,1.1
COc1ccc(NC(=O)Nc2cccc3c2O[C@H](CN(C)S(=O)(=O)c2ccc(OC)cc2)[C@@H](C)CN([C@@H](C)CO)C3=O)cc1,-22.0,-7.8
O=C(C[C@@H]1C[C@@H]2c3cc(NC(=O)C4CCOCC4)ccc3O[C@@H]2[C@@H](CO)O1)NCc1ccc(Oc2ccccc2)cc1,-29.8,/
OC[C@H]1[C@@H](c2ccccc2)[C@H](CNCC2CCC2)N1CC1CC1,-26.9,8.8
C[C@@H]1CCCCO[C@@H](CN(C)S(=O)(=O)c2ccc(F)cc2)[C@H](C)CN([C@@H](C)CO)C(=O)c2cc(NC(=O)Nc3cccc4ccccc34)ccc2O1,-42.2,-4.3
Cc1ccc(S(=O)(=O)N(C)C[C@H]2OCCCC[C@H](C)Oc3ccc(NC(=O)Nc4ccccc4)cc3C(=O)N([C@H](C)CO)C[C@@H]2C)cc1,-70.9,3.2
C[C@H]1CN([C@@H](C)CO)C(=O)c2cc(-c3ccc(C#N)cc3)cnc2O[C@@H]1CN(C)CC1CCCC1,16.7,-0.6
C[C@H]1CN([C@@H](C)CO)C(=O)Cc2cc(NC(=O)Nc3ccc4c(c3)OCO4)ccc2O[C@@H]1CN(C)Cc1ccc(Oc2ccccc2)cc1,-35.7,4.3
CC(C)CC#Cc1ccc([C@H]2[C@H]3CN(C(=O)NC4CCCC4)CC(=O)N3[C@H]2CO)cc1,-31.7,-15.8
C[C@H](CO)N1C[C@H](C)[C@@H](CN(C)C(=O)Nc2ccc(C(F)(F)F)cc2)OCCCC[C@H](C)Oc2ccc(NC(=O)C3CCCCC3)cc2C1=O,-85.5*,5.0
SMILES,Pf Dd2 inh,C diff growth
C[C@@H]1CN([C@H](C)CO)C(=O)c2cc(NC(=O)NC3CCCCC3)ccc2O[C@@H]1CN(C)C(=O)NC1CCCCC1,-13.5,-3.7
COc1cccc(-c2ccc3c(c2)[C@H]2[C@H](CCN2C(=O)C2CCCC2)[C@@H](CO)N3)c1,-83.1*,3.4
C[C@@H]1CN([C@@H](C)CO)C(=O)c2cc(NC(=O)NC3CCCCC3)ccc2O[C@@H](C)CCCCO[C@@H]1CN(C)S(=O)(=O)c1cccs1,-88.9*,-1.2
C[C@@H]1CCCCO[C@H](CN(C)Cc2ccc(C(F)(F)F)cc2)[C@H](C)CN([C@@H](C)CO)C(=O)c2cc(NC(=O)Nc3cccc4ccccc34)ccc2O1,-43.2,-0.1
COc1ccc(S(=O)(=O)N(C)C[C@H]2OCCCC[C@@H](C)Oc3ccc(NC(=O)Nc4ccc5c(c4)OCO5)cc3C(=O)N([C@H](C)CO)C[C@@H]2C)cc1,-66.1,1.2
CCCC(=O)N1CCC2(CC1)CN(Cc1ccc(Cl)cc1)[C@@H](CO)c1[nH]c3cc(OC)ccc3c12,-84.4*,12.9
C[C@@H]1CCCCO[C@@H](CN(C)C(=O)Nc2ccc(C(F)(F)F)cc2)[C@@H](C)CN([C@H](C)CO)C(=O)c2cc(NC(=O)c3ccccc3)ccc2O1,-73.0,-1.4
C[C@@H]1CN([C@H](C)CO)C(=O)c2c(c3ccccc3n2C)-c2ccccc2CO[C@@H]1CN(C)S(=O)(=O)c1ccccc1F,-70.6,1.2
CNC[C@@H]1Oc2cc(C#C[C@@H](C)O)ccc2S(=O)(=O)N([C@H](C)CO)C[C@H]1C,-71.0,-5.0
C[C@@H]1CCCCO[C@H](CN(C)S(=O)(=O)c2ccc(F)cc2)[C@H](C)CN([C@H](C)CO)C(=O)c2cc(NC(=O)Nc3cccc4ccccc34)ccc2O1,-79.1,-5.0
COc1ccccc1NC(=O)N1CCCCN2[C@H](C1)[C@H](c1ccc(-c3cccc(C)c3)cc1)[C@@H]2CO,-5.8,28.6
C[C@@H]1CCCCO[C@H](CN(C)C(=O)Nc2ccc(C(F)(F)F)cc2)[C@@H](C)CN([C@H](C)CO)C(=O)c2cc(NC(=O)C3CCCCC3)ccc2O1,-83.7*,-2.6
Cc1ccccc1S(=O)(=O)N(C)C[C@H]1OCc2ccccc2-c2ccccc2C(=O)N([C@H](C)CO)C[C@@H]1C,-18.6,12.4
CC(=O)N1CCCCN2[C@H](CO)[C@H](c3ccc(-c4ccc(F)cc4)cc3)[C@@H]2C1,13.1,-6.8
Cc1ccccc1-c1ccc(C2[C@H]3CNC[C@@H]2N3C(=O)Nc2ccc(Cl)cc2)cc1 (stereo partly specified),13.9,-97.4*!
C[C@@H]1CN([C@H](C)CO)C(=O)c2cc(NC(=O)Nc3cccc4ccccc34)ccc2O[C@@H](C)CCCCO[C@H]1CN(C)C(=O)Nc1ccc(C(F)(F)F)cc1,-59.0,-9.2
C[C@@H]1CCCCO[C@@H](CN(C)S(=O)(=O)c2ccc(Cl)cc2)[C@H](C)CN([C@H](C)CO)C(=O)c2cc(NC(=O)c3ccccc3)ccc2O1,-85.1*,1.9
C[C@@H]1CN([C@H](C)CO)C(=O)c2cc(NS(=O)(=O)c3ccc(Cl)cc3)ccc2O[C@@H](C)CCCCO[C@@H]1CN(C)S(=O)(=O)c1cccs1,-67.9,10.3
C/C=C/c1ccc(C2[C@H]3CNC[C@@H]2N3Cc2ccc3c(c2)OCO3)cc1 (stereo partly specified),-28.1,5.8
COc1ccc(CN(C)C[C@@H]2OCc3cn(nn3)CCCC(=O)N([C@H](C)CO)C[C@H]2C)cc1,-81.0*,2.8
